From PubChem
KLF5 inh = kruppel-like factor 5 inhibition; DLD-1 KLF5 promoter-luciferase reporter, luminescence; inhibition, % at 5 µM; 290,000 compounds, 0.23% hits; AID 1700;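 active means inhibition above a per-plate limit of that plate's mean compound inhibition plus 3 SD, cut at about 60% in these data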;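 further: 0% = DMSO wells and 100% = LY294002 at 200 µM; higher means less KLF5 promoter-driven luciferase light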
BaF3 tox = counter-screen for JAK2V617F inhibitors: parental Ba/F3 viability inhibitors | CellTiter-Glo ATP luminescence | inhibition, % at 5.6 µM | 220,000 compounds, 1.1% hits | AID 1486;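 active means inhibition above a per-campaign cutoff, the mean inhibition of all tested compounds plus 3 SD, cut at about 27% in these data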;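 further: 0% = DMSO wells and 100% = JAK Inhibitor I control wells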
aSyn 5UTR inh = 5' untranslated region of α-synuclein, MLPCN primary screen; alpha-synuclein 5'UTR reporter, inhibitor activity; inhibition, % (tested at 7.5 µM); 300,000 compounds, 0.82% hits; in the data active means inhibition above about 60%;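 further: H4 neuroglioblastoma cells stably carrying SNCA 5'UTR luciferase fusion; 0% = DMSO wells and 100% = positive control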
IEC-6 cytotox = kills IEC-6 intestinal cells in KLF5 counter-screen | 290,000 compounds, 0.78% hits | inhibition, % at 5 µM | IEC-6 cytotoxicity, luminescence viability;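 further: 0% = plate median of test compound wells and 100% = cytotoxic reference compound wells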
APP 5UTR inh = APP translation inhibition; 190,000 compounds, 0.82% hits; SH-SY5Y APP 5'UTR-luciferase reporter, luminescence; inhibition, % at 2 µM;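 active means inhibition above a set limit, derived from the sample mean plus 3 SD, cut at about 45% in these data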
Ba/F3 V617F tox = loss of viability in JAK2V617F-driven Ba/F3 cells | Ba/F3 EpoR-JAK2V617F viability, ATP luminescence | inhibition, % at 5.6 µM | 220,000 compounds, 1.1% hits | AID 1446;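 active means inhibition above the campaign mean plus 3 SD over all tested compounds, cut at about 24% in these data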;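 further: cytokine-independent growth of Ba/F3 cells driven by EpoR plus mutant JAK2; 0% = DMSO-treated cells and 100% = JAK inhibitor I control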
IEC-6 cytotox cf = IEC-6 cytotoxicity, confirmation assay | 1,900 compounds, 63% hits | IEC-6 rat intestinal epithelial viability, luminescence | shares compounds with IEC-6 cytotox | AID 1907 | inhibition, % at 5 µM;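 further: 0% = vehicle and 100% = reference cytotoxic drug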
An asterisk follows results filed as active; · = no result given; ! = a repeat was not active. Shown are actives, neighbours in structure and some others; about 2.2% of the full set was active somewhere. Unless noted, no stated cut-off is given here; in the data, active means inhibition above about 22%; inactive means the rest.

SMILES | KLF5 inh | BaF3 tox | aSyn 5UTR inh | IEC-6 cytotox | APP 5UTR inh | Ba/F3 V617F tox | IEC-6 cytotox cf
CC(=O)Nc1nnc(S(=O)(=O)N2CCN(c3ccc([N+](=O)[O-])cc3Cl)CC2)s1 | 6 | · | 4 | -4 | · | · | ·
COCCNC(=O)c1cc(-c2ccccn2)nc2ccc(S(=O)(=O)N3CCC(C)CC3)cc12 | -20 | · | 5 | 1 | · | · | ·
COc1ccc(-c2oc3cccnc3c2C#CCO)cc1 | -17 | · | 11 | 29* | · | · | 16
CCOc1ccc(S(=O)(=O)c2c[nH]c3ccccc3c2=O)cc1 | -4 | · | 12 | -2 | · | · | ·
Nc1ccc(C(=O)N/N=C/c2cn(Cc3ccccc3)c3ccccc23)cc1 | -33 | · | 57 | 6 | · | · | ·
Cc1cccc(-c2noc(-c3ccc4c(c3)OCO4)n2)c1 | -141 | 4 | 49 | 11 | -186 | -2 | ·
CC(C)(C)NC(=O)C(=O)NCc1ccccn1 | -18 | 2 | -27 | -2 | -8 | -1 | ·
CC1CCC(C(C)C)C(OC(=O)Cn2c(-c3ccccc3)[n+](C)c3ccccc32)C1 (configuration not stated) | 18 | 93* | 77* | 28*! | -19 | 101* | 18
Cc1cc(=O)oc2cc(NC(=O)c3ccccc3OC(F)F)ccc12 | -88 | · | -114 | 12 | · | · | ·
CCCN(CCC)C(=O)c1cc2c(=O)n3cccc(C)c3nc2s1 | -54 | · | -21 | 1 | · | · | ·
CCCCCCCCCCCCCCCCn1cc[n+](C)c1 | 8 | 69* | 141* | 35* | 29 | 98* | 32*
Cc1ccc2oc(C(=O)NCc3ccc4c(c3)OCO4)c(C)c2c1 | -2 | 3 | 32 | 48* | -17 | 1 | -4
COc1ccccc1-c1c(C#N)c(N)nc2c1CCc1ccccc1-2 | 16 | 8 | -196 | 24* | -3 | 12 | 19
COc1ccc2cc1Oc1ccc(cc1)CC1c3c(cc(OC)c4c3Oc3cc5c(cc3O4)CCNC5C2)CCN1C (configuration not stated) | -10 | 1 | 114* | 45* | · | -1 | 8
O=C(Nc1nnc(-c2ccc(F)cc2)o1)c1ccc(S(=O)(=O)N2CCOCC2)cc1 | 59 | · | 39 | 40* | · | · | 13
Cc1ccc(C(=O)NC(C#N)=C(Cl)Cl)cc1 | -16 | -4 | -191 | 70* | 58* | 11 | 19
COc1ccc(C(=O)N/N=C/c2ccc(OC(=O)c3ccccc3)cc2)cc1 | 6 | 3 | -29 | -4 | 2 | -2 | ·
O=C(Nc1ccc(N2CCCCC2)cc1)c1ccc([N+](=O)[O-])o1 | 10 | · | -214 | 80* | · | · | 15
CC(C)c1nnc(NC(=O)c2nc(S(=O)(=O)Cc3ccccc3)ncc2Cl)s1 | 18 | · | -81 | 42* | · | · | -1
COc1cccc(/C=N/NC(=O)c2cc3c(OC)c(OC)ccc3[nH]2)c1OC | 33 | 42* | 27 | 55* | 57* | 54* | 42*
O=C(COc1cccc(NC(=O)c2cccc([N+](=O)[O-])c2)c1)c1ccc(F)cc1 | 9 | 8 | 2 | 1 | · | -1 | ·
Cc1ccc(C(=O)OCn2ncc(Cl)c(Cl)c2=O)cc1 | 8 | 56* | 43 | 44* | 92* | 39* | 56*
O=C(Nc1ccc2ccccc2n1)c1ccccc1Br | -152 | · | -146 | 3 | · | · | ·
COC1=C(N)C(=O)c2nc(-c3nc(C(=O)O)c(C)c(-c4ccc(OC)c(OC)c4O)c3N)ccc2C1=O | -10 | 71* | · | 45* | 95* | 86* | 101*
Cc1c(CCC(=O)NCCCn2ccnc2)c(=O)oc2c(C)c3oc4c(c3cc12)CCCC4 | -18 | · | 53 | 2 | · | · | ·
SMILES | KLF5 inh | BaF3 tox | aSyn 5UTR inh | IEC-6 cytotox | APP 5UTR inh | Ba/F3 V617F tox | IEC-6 cytotox cf
CCCOc1ccc(C(=O)NNC(=S)NC(=O)c2cccs2)cc1 | 28 | · | 54 | 39* | · | · | 50*
CSc1ccc(S(=O)(=O)N2CCC(C(=O)NCC3CCCO3)CC2)cc1 (configuration not stated) | 1 | · | -10 | 2 | · | · | ·
COc1ccc(CCNC(=O)C(NS(=O)(=O)c2cccc3nsnc23)C(C)C)cc1OC (configuration not stated) | -22 | · | 5 | 11 | · | · | ·
COc1ccccc1-c1nnc(NC(=O)c2ccc(S(=O)(=O)N3CCCC3)cc2)o1 | 20 | · | 12 | 22* | · | · | 5
C(=C\c1ccccc1)/CSc1nnc(-c2ccccc2)n1Cc1ccco1 | 6 | 23 | 14 | 34* | 17 | 41* | 36*
Cc1ccc(NC2CCCCC2NS(=O)(=O)c2ccccc2)c(C)c1 (configuration not stated) | -25 | · | 11 | -1 | · | · | ·
O=S(=O)(c1cccs1)N1CCC2(CC1)OCCN2S(=O)(=O)c1ccccc1 | · | · | -2 | · | · | · | ·
Cc1ccccc1C(=O)N1CCN(c2ccc(NC(=O)c3ccc([N+](=O)[O-])o3)cc2)CC1 | 49 | · | -168 | 98* | · | · | 35*
COc1ccc(S(=O)(=O)NCc2ccccn2)cc1NC(=O)c1ccccc1 | 47 | · | -62 | 45* | · | · | 45*
Cc1cc(-c2ccc(S(=O)(=O)N(C)c3ccc(C)c(C)c3)s2)on1 | 32 | · | 0 | 53* | · | · | 42*
O=C(CC1(O)C(=O)N(C/C=C/c2ccccc2)c2ccccc21)c1ccccn1 (configuration not stated) | -8 | 93* | -53 | 89* | 57* | 92* | 32*
CN(C(=O)c1ccc(-c2nn(C)c(=O)c3ccccc23)cc1)C1CCCCC1 | 5 | · | 21 | 7 | · | · | ·
COc1cccc(CN(C)Cc2cc(=O)oc3c(C)c(C)ccc23)c1 | -42 | · | 30 | 61* | · | · | 39*
CC(C)COc1ccc(S(=O)(=O)n2cc(F)c(=O)[nH]c2=O)cc1 | -14 | 63* | 29 | 85* | -5 | 61* | -1
CCOc1ccc(CN(C)CC(=O)NCc2ccccc2Cl)cc1 | -18 | 7 | 10 | -1 | -2 | -5 | ·
Cc1nn(-c2ccccc2)c(N)c1N=Nc1ccccc1 | -153 | 7 | -49 | 1 | -156 | 2 | ·
CCOC(=O)c1c(CSC(=N)N)n(C)c2cc(Br)c(OC(C)=O)cc12 | -14 | -4 | 1 | 24* | · | -1 | 12
C/C(=N\NC(=O)c1ccc(Cl)cc1)c1ccccn1 | 33 | · | -63 | 23* | · | · | 99*
Cc1ccc(S(=O)(=O)Oc2ccccc2/C=N/N=C(N)N)cc1 | 3 | 4 | -18 | 2 | 20 | 2 | ·
CCn1c2ccccc2c2cc(NC(=O)CNCc3ccccc3OC)ccc21 | 51 | · | -16 | 71* | · | · | 40*
O=c1cc(CSc2ccc(Cl)cc2)nc(-c2ccccn2)[nH]1 | 55 | · | 24 | 87* | · | · | 55*
